Screens from PubChem.
KCNQ2 inh = inhibitors of rat KCNQ2 potassium channel; CHO-K1 KCNQ2, FluxOR thallium flux, 20 min; hits give low values; B-score at 10 µM; hit rate 1.1% among 310,000; AID 2156; O88943;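 active = fluorescence ratio B-score at most minus 3 library SDs, with starting brightness B-score within 2 library SDs, cut at about -5.5 in these data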
KCNQ2 pot = KCNQ2 (rat) channel potentiation. O88943. CHO-K1 KCNQ2, FluxOR thallium flux fluorescence; hits give high values. B-score at 10 µM. hit rate 0.54% among 310,000. AID 2239;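 active = fluorescence ratio B-score at least 3 SD of library B-scores, with initial fluorescence B-score within 3 of them, cut at about 5.3 in these data; same plate scores as AID 2156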;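 note: B-score of peak minus minimum over baseline fluorescence ratio after K+ and Tl+ stimulus; positive B-score means potentiation of KCNQ2 with more thallium influx and brighter signal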
Kir21 conf inh = confirmation of mouse Kir2.1 potassium channel inhibitors | hit rate 41% among 2,300 | AID 2032 | Kir2.1-expressing cells, FluxOR thallium flux fluorescence; hits give low values | Tl flux remaining, % of negative control (hits give low values), % at 10 µM | shares compounds with KCNQ2 pot;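 active = Primary-screen hit whose thallium flux fell at least 3 control SD below untreated wells in both duplicates, with normal baseline fluorescence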
Target sequence (P35561 whole entry, looked up): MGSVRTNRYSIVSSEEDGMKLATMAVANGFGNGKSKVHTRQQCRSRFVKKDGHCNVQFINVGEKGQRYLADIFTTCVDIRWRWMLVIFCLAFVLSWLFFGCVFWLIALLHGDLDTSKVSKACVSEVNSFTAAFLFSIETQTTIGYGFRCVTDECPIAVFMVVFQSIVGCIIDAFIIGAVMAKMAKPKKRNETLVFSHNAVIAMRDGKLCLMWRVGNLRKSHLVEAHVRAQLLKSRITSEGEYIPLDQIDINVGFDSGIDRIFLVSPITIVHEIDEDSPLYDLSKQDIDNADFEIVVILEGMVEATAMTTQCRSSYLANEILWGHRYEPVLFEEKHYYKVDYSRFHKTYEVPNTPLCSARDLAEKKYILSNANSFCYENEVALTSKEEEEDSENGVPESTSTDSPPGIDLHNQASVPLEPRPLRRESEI
HEK293 Tl flux = alters thallium flux in parental HEK293 cells, Kir2.1 counter-screen; shares compounds with KCNQ2 pot; FluxOR thallium flux fluorescence; 0% = unstimulated blank wells; FluxOR signal as % of negative control (100 = no effect), % at 10 µM; hit rate 19% among 2,300; AID 2105;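 active = dye signal at least 3 control SD above or below untreated wells in both duplicates, raw fluorescence within 3, either direction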;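 note: percent is based on the flux ratio of peak minus minimum fluorescence over baseline F0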
CHO-K1 ctr = parental CHO-K1 activity in KCNQ2 potentiator counter-screen. shares compounds with KCNQ2 pot. hit rate 43% among 1,200. activity increase over 3SD of controls, % at 10 µM. AID 2282. parental CHO-K1 cells, FluxOR thallium flux fluorescence; zero = vehicle mean+3SD, 100% = vehicle-minus-blank window;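 active = signal rise of at least 3 SD above the untreated control mean, in both duplicate wells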;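 note: counter screen of KCNQ2 potentiator hits so any rise reflects channel-independent effects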
KCNQ1 sel pot = human KCNQ1 counter-target activity of KCNQ2 potentiators. shares compounds with KCNQ2 pot. CHO KCNQ1 stable, FluxOR thallium flux fluorescence; beyond 3SD, as % of vehicle-control signal. activation over 3SD threshold, % at 10 µM. hit rate 28% among 1,200. AID 2283;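 active = fluorescence ratio rise of at least 3 SD of vehicle wells above their mean, in both replicate wells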
KCNQ2 pot confirm = confirmation of rat KCNQ2 potassium channel potentiators; potentiation, less the hit threshold, % at 10 µM; AID 2287; shares compounds with KCNQ2 pot; hit rate 68% among 1,200; CHO-KCNQ2 cells, FluxOR thallium flux fluorescence;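 active = fluorescence ratio rising 3 SD or more over the vehicle control mean in both replicates, plus primary screen hit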;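 note: peak minus minimum thallium fluorescence divided by baseline after K/Tl stimulus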
Kir21 spec = mouse Kir2.1 off-target activity of KCNQ2 potentiators. shares compounds with KCNQ2 pot. HEK293 Kir2.1, FluxOR thallium flux fluorescence. activity over 3SD threshold, % at 10 µM. AID 2345. hit rate 2% among 1,200;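 active = fluorescence ratio rise of at least 3 SD above the vehicle-control mean, seen in both replicates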
KCNQ2 W236L MoA = rat KCNQ2 W236L mutant potentiation by KCNQ2 potentiators. hit rate 10% among 940. shares compounds with KCNQ2 pot. current increase over 3SD of negative controls (%), hits give high values, % at 25 µM. CHO KCNQ2-W236L, automated patch clamp current;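 active = current increase at least 3 SD of the untreated controls above them in both duplicate recordings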
Numbers stand for hits; n = inactive; x = no result given. Rows were chosen to be rich in hits. Some 1.6% of all compounds tested hit in one or more screens of this group.

SMILES | KCNQ2 inh | KCNQ2 pot | Kir21 conf inh | HEK293 Tl flux | CHO-K1 ctr | KCNQ1 sel pot | KCNQ2 pot confirm | Kir21 spec | others
CC1CC(C)CN(C(=O)c2ccc(N3CC4CC(C3)c3cccc(=O)n3C4)c([N+](=O)[O-])c2)C1 (configuration not stated) | n | x | x | x | x | x | x | x
Cc1cc(NC(=O)Nc2cccc(Cl)c2)n(-c2ccccc2)n1 | n | n | x | x | x | x | x | x
Cc1cc(C)c2cccc(N)c2n1 | n | x | x | x | x | x | x | x
Cc1nnc(SCC(=O)NCC2CCCCC2)n(N)c1=O | n | n | x | x | x | x | x | x
COCCn1c(=S)[nH]c2sc3c(c2c1=O)CCCC3 | n | 10.4 | n | 326.5% | n | 34.9 | 33.5 | n | KCNQ2 W236L MoA=n
O=C(Oc1ccc(=O)n(-c2ccccc2)n1)c1ccccc1 | n | x | 61% | n | x | x | x | x
C=CCc1ccc(OCCn2nnc3ccccc32)c(OC)c1 | n | n | x | x | x | x | x | x
C=CCSc1nc2sc3c(c2c(=O)n1CC)CCc1ccccc1-3 | n | 5.72 | n | 194.5% | n | n | 17.6 | n | KCNQ2 W236L MoA=6.7%
Cc1c(N2C(=O)/C(=C/c3ccccc3)SC2=S)c(=O)n(-c2ccccc2)n1C | n | n | x | x | x | x | x | x
CCN(CC)S(=O)(=O)c1ccc2c(c1)nc(CCC(=O)OCC(=O)N1CCc3ccccc31)n2C | n | n | x | x | x | x | x | x
O=C(CN1CCOCC1)Nc1nc2ccc(F)cc2s1 | n | x | x | x | x | x | x | x
O=C(COC(=O)C12CC3CC(CC(O)(C3)C1)C2)NCCc1ccc(Cl)cc1 | n | x | x | x | x | x | x | x
CCOC(=O)c1cc2c(=O)n3ccccc3nc2n(CCCOC)c1=NC(=O)c1ccncc1 | n | 8.61 | n | n | n | n | n | n
O=C(Nc1ccc2ccccc2c1)c1ccc(Cl)cc1Cl | n | n | x | x | x | x | x | x
COc1ccc(NC(=O)C23CC4CC(C2)CC(c2ccccc2)(C4)C3)c(OC)c1 | n | n | x | x | x | x | x | x
Cc1ccc(-c2nc(NC(=O)CSc3cc(C)c4ccccc4n3)ns2)cc1 | n | x | x | x | x | x | x | x
COc1ccccc1CNCc1cc(=O)oc2c(C)c(C)ccc12 | n | x | x | x | x | x | x | x
O=C(Cc1ccc(Br)cc1)Nc1ccccc1N1CCCC1 | n | 17.9 | n | n | n | n | 52.0 | n | KCNQ2 W236L MoA=n
O=C(Nc1cccc(S(=O)(=O)N2CCOCC2)c1)c1cc([N+](=O)[O-])ccc1N1CCOCC1 | n | n | x | x | x | x | x | x
O=C(Nc1ccccc1)N1CCN(CCc2ccccc2)CC1 | n | n | x | x | x | x | x | x
CN(Cc1ccccc1)C(=O)c1ccco1 | n | n | x | x | x | x | x | x
CCCCOC1(c2ccccc2)OC(=O)c2ccccc21 (configuration not stated) | n | x | x | x | x | x | x | x
O=C(COc1ccc2ccccc2c1)NNC(=O)C(=O)Nc1ccccc1 | n | 12.5 | n | n | n | n | n | n | KCNQ2 W236L MoA=n
COc1ccc(C(CNC(=O)c2oc3ccc(OC)cc3c2C)N2CCCC2)cc1 (configuration not stated) | n | x | x | x | x | x | x | x
C/C(=N\NC(=O)c1cc2ccccc2cc1O)c1ccccn1 | n | 5.87 | n | 166.5% | n | 3.0 | n | n
SMILES | KCNQ2 inh | KCNQ2 pot | Kir21 conf inh | HEK293 Tl flux | CHO-K1 ctr | KCNQ1 sel pot | KCNQ2 pot confirm | Kir21 spec | others
CCc1nc(SCC(=O)Nc2ccc([N+](=O)[O-])cc2)n[nH]1 | n | x | x | x | x | x | x | x
Cc1nc(C2CCCCC2)c(-c2ccccc2)c(N2CCOC2=O)c1C | n | x | x | x | x | x | x | x
COc1cc2c(c(OC)c1)C(c1cccc(OC)c1OC)CC(=O)N2 (configuration not stated) | n | n | x | x | x | x | x | x
CCOc1ccc(Oc2ccc(S(=O)(=O)N3CCOCC3)cc2NC(=O)C2=COCCO2)cc1 | n | x | x | x | x | x | x | x
COc1ccc(CCNCC(O)COc2ccc(OC)cc2C(C)(C)C)cc1 (configuration not stated) | n | x | 56.0% | n | x | x | x | x
Cc1ccc(C(=O)N2CCN(c3ccc(F)cc3)CC2)cc1S(=O)(=O)N1CCCCC1 | n | x | x | x | x | x | x | x
COc1ccc(C(=O)COC(=O)[C@H](C)Nc2ccc(C(F)(F)F)cc2[N+](=O)[O-])cc1 | n | n | x | x | x | x | x | x
COc1cc(OC)c(OC)cc1CCC(C)NCCC(c1ccccc1)c1ccccc1 (configuration not stated) | n | n | 48% | n | x | x | x | x
CCCCCCOc1ccc(/C(C)=N/NC2=NCCN2)cc1[N+](=O)[O-] | n | n | x | x | x | x | x | x
CCN1CCN(S(=O)(=O)c2ccc(Cl)c(C(=O)Nc3ccccc3N3CCOCC3)c2)CC1 | n | x | x | x | x | x | x | x
CCOc1cc(S(=O)(=O)n2cc(-c3ccc(F)cc3)c(N)n2)cc(OCC)c1OCC | n | x | x | x | x | x | x | x
Cc1[nH]n(C2=NCCS2)c(=O)c1N=Nc1cccc(C(F)(F)F)c1 | n | x | x | x | x | x | x | x
CCN1C(=O)/C(=C/c2cccs2)SC1=Nc1ccc(OC)cc1 | n | n | x | x | x | x | x | x
N#Cc1c(C(F)(F)F)cc(-c2ccc(Cl)c(Cl)c2)nc1SCCN1CCOCC1 | n | n | x | x | x | x | x | x
CC(Oc1cccc(Cl)c1)C(=O)Nc1cc(S(=O)(=O)N2CCOCC2)ccc1N1CCCC1 (configuration not stated) | n | x | x | x | x | x | x | x
COc1ccc(C(=O)NNC2=C(C(=O)C(F)(F)F)CCC2)cc1 | n | 5.5 | n | n | 14 | 32 | 6.0 | n | KCNQ2 W236L MoA=n
O=c1[nH]c(-c2ccccc2)cs1 | n | n | x | x | x | x | x | x
Cc1ccc(NCN2C(=O)C3C4CCC(C4)C3C2=O)cc1 (configuration not stated) | n | 6.19 | n | n | n | n | n | n
c1ccc(CNCCC(Cc2ccccc2)c2ccco2)cc1 (configuration not stated) | n | x | 17.0% | 74.0% | x | x | x | x
CCC(=O)Nc1nnc(S(=O)(=O)N(CC)c2cc(C)cc(C)c2)s1 | n | x | x | x | x | x | x | x
COc1ccc(C)cc1Nc1n[n+](-c2ccccc2)c(-c2cc(OC)c(OC)cc2Br)s1 | -6.4 | n | 53% | n | x | x | x | x
COc1ccc(NC(=O)c2c(NC(=O)CNCc3ccco3)sc3c2CCC3)cc1 | n | x | x | x | x | x | x | x
COc1cccc(CNC(=O)C2CC(=O)N(c3ccc4c(c3)OCCO4)C2)c1 (configuration not stated) | n | x | x | x | x | x | x | x
CSc1nc2sc3c(c2c(=S)[nH]1)CC(C)(C)OC3 | n | 14.6 | n | 401.0% | n | n | 81.7 | n | KCNQ2 W236L MoA=n
CC(C)N(C)C(=O)c1ccc(OC2CCN(CCc3ccccc3)CC2)cc1 | n | x | x | x | x | x | x | x
SMILES | KCNQ2 inh | KCNQ2 pot | Kir21 conf inh | HEK293 Tl flux | CHO-K1 ctr | KCNQ1 sel pot | KCNQ2 pot confirm | Kir21 spec | others
COc1ccc(C)cc1Nc1nc(C)nc2sc(C)cc12 | n | n | x | x | x | x | x | x
Cc1cc(S(=O)(=O)Nc2cc(C)c(O)c(C)c2)c(C)s1 | n | x | 72% | n | x | x | x | x
O=C(NC1CCN(Cc2ccccc2)CC1)c1ccc(Cl)cc1Cl | n | x | 76.5% | n | x | x | x | x
C/C(=N\NC(=O)c1cccc2ccccc12)c1ccccn1 | n | x | x | x | x | x | x | x
O=C(O)c1cc(-c2cccs2)nn1-c1cccc(Cl)c1 | n | 8.9 | n | n | 16 | 28 | n | n | KCNQ2 W236L MoA=n
COC(=O)c1ccc(-n2nnnc2SCC(=O)Nc2ccccc2OC)cc1 | n | x | x | x | x | x | x | x
O=C(CSc1nnc(-c2cccs2)n1Cc1ccccc1)NCc1ccc2c(c1)OCO2 | n | x | x | x | x | x | x | x
Clc1cccc(Cl)c1Cn1cnc2c(NCc3ccco3)ncnc21 | n | n | x | x | x | x | x | x
